Test results from PubChem BioAssay (NCATS).
Records with an inconclusive call do not appear. Activity calls are given as the source filed them. Calls come from the whole dose curve; as a rule, active = well fitted cell-killing curve with a large enough effect; inconclusive = small, poorly fitted or top-dose-only effect, or effect the other way; inactive = no such curve, though single readings can be large or run the other way. Where a SMILES comes first, the peptide text is derived from it. Bridges are numbered along the chain shown (N, C = ends). [ ]: non-standard residue; d: D form. The star is where a group is joined. X1 = CC[C@@H](C)[C@@H](N)C1=N[C@H](C(=O)*)CS1; d(aIle) = CC[C@H](C)[C@@H](N)C(=O)O; dOrn = NCCC[C@@H](N)C(=O)O

assay: qHTS assay to identify small molecule inhibitors of chordoma cells - UCH-1 (AID 1259355); conditions: UCH-1 chordoma viability, CellTiter-Glo, 48 h, combination, with auranofin plus four topoisomerase inhibitors; series mostly up to 46.1 µM; activity, negative = inhibition: at the top concentration; note: nearly all actives have a fitted effect of over 55% in size
How it was run: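 Seed 800 cells per well; incubate overnight at 37 C, 5% CO2. Add test compounds (15 concentrations), then the auranofin–topoisomerase-agent combination. Incubate 48hr, add CellTiter-Glo, wait 30min, read luminescence.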
% is set by controls: 0 for no effect and ±100 for the full control effect.

Structure (SMILES) | activity, negative = inhibition
CCCCCCCCCCCC(=O)OCC(O)CO (stereo not drawn) | -14% (inactive)
CC(C)(CO)[C@@H](O)C(=O)NCCCC(=O)O | -9.58% (inactive)
CCOc1ccc(NC(=S)Nc2ccc(OCC)cc2)cc1 | -8.29% (inactive)
COC(=O)[C@@H](N)CS | -6.2% (inactive)
CC(=O)Nc1c(I)c(C(=O)N[C@H]2C(O)O[C@H](CO)[C@@H](O)[C@@H]2O)c(I)c(N(C)C(C)=O)c1I (stereo partly drawn) | -35.2% [at 20.6 µM] (inactive)
O=C1c2ccccc2C(=O)C1c1ccc(F)cc1 | -17.1% (inactive)
CNCC(=O)N[C@@H](CCCN=C(N)N)C(=O)N[C@H](C(=O)N[C@@H](Cc1ccc(O)cc1)C(=O)N[C@H](C(=O)N[C@@H](Cc1cnc[nH]1)C(=O)N1CCC[C@H]1C(=O)N[C@@H](C)C(=O)O)C(C)C)C(C)C | -13.8% (inactive)
CCCCCCCCCCCC(=O)N(CCO)CCO | -8.99% (inactive)
CS(=O)(=O)OCC(O)C(O)COS(C)(=O)=O (stereo not drawn) | -10.1% (inactive)
OC/C=C/c1ccccc1 | 13.7% (inactive)
O=C1CCC(c2ccccc2)(C2CCN(Cc3ccccc3)CC2)C(=O)N1 (stereo not drawn) | -14% (inactive)
O=C(O)c1cc(N=Nc2ccc(O)c(C(=O)O)c2)ccc1O | 0.556% (inactive)
O=C(O)COc1ccccc1/C=N/NC(=O)c1ccncc1 | -7.47% (inactive)
CCCCC(=O)O[C@H]1CC[C@H]2[C@@H]3CCc4cc(O)ccc4[C@H]3CC[C@]12C | -17.3% (inactive)
C(=C\c1ccncc1)/c1ccccc1 | 0.456% (inactive)
Cn1c(O)c(N=NC(N)=S)c2ccccc21 | -20.3% (inactive)
O=C1CC[C@@H](C(=O)N[C@H]2C[C@@H]2c2ccccc2)N1 | -4.73% (inactive)
CO[C@H]1C[C@H](O[C@H]2[C@H](C)[C@@H](O[C@@H]3O[C@H](C)C[C@H](N(C)C)[C@H]3O)[C@@H](C)C[C@]3(CO3)C(=O)[C@H](C)[C@@H](O)[C@@H](C)[C@@H](C)OC(=O)[C@@H]2C)O[C@@H](C)[C@@H]1O | -27.9% [at 20.6 µM] (inactive)
CC(C)C[C@H](NC(=O)[C@@H](COC(C)(C)C)NC(=O)[C@H](Cc1ccc(O)cc1)NC(=O)[C@H](CO)NC(=O)[C@H](Cc1c[nH]c2ccccc12)NC(=O)[C@H](Cc1cnc[nH]1)NC(=O)[C@@H]1CCC(=O)N1)C(=O)N[C@@H](CCCN=C(N)N)C(=O)N1CCC[C@H]1C(=O)NNC(N)=O | 3.42% (inactive)

Structure (SMILES) | activity, negative = inhibition
Cc1cc2nc3c(=O)[nH]c(=O)nc-3n(C[C@H](O)[C@H](O)[C@H](O)COP(=O)(O)OP(=O)(O)OC[C@H]3O[C@@H](n4cnc5c(N)ncnc54)[C@H](O)[C@@H]3O)c2cc1C | -5.7% (inactive)
CC(CN(C)C)CN1c2ccccc2Sc2ccc(C(F)(F)F)cc21 (stereo not drawn) | -9.83% (inactive)
CCC(Cc1c(I)cc(I)c(O)c1I)C(=O)O (stereo not drawn) | -7.79% (inactive)
C=O | -17.7% (inactive)
CC/C=C\C/C=C\C/C=C\C/C=C\C/C=C\CCCC(=O)O | -8.55% (inactive)
NC(Cc1ccccc1)C(=O)O (stereo not drawn) | -7.12% (inactive)
c1ccc2cc(C3=NCCN3)ccc2c1 | 4.8% (inactive)
CC12CCC(C1)C(C)(C)C2=O (stereo not drawn) | -20.8% (inactive)
CCCCCCCCCCCCOCCCN | -1.69% (inactive)
CCCCC[C@H](O)/C=C/[C@H]1[C@H](O)CC(=O)[C@@H]1C/C=C\CCCC(=O)O | 1.79% (inactive)
CCC[C@@H]1C[C@@H](C(=O)N[C@@H]([C@H]2O[C@H](SC)[C@H](O)[C@@H](O)[C@H]2O)[C@H](C)Cl)N(C)C1 | 16.9% (inactive)
COC1=C(OC)C(=O)C(C/C=C(\C)CC/C=C(\C)CC/C=C(\C)CC/C=C(\C)CC/C=C(\C)CC/C=C(\C)CC/C=C(\C)CC/C=C(\C)CC/C=C(\C)CCC=C(C)C)=C(C)C1=O | -1.43% (inactive)
CC(C)(C)NC[C@H](O)COc1ccccc1C1CCCC1 | -30.9% [at 20.6 µM] (inactive)
NC[C@@H]1O[C@H](O[C@H]2[C@@H](O)[C@H](O[C@@H]3[C@@H](O)[C@H](N)C[C@H](N)[C@H]3O[C@H]3O[C@H](CO)[C@@H](O)[C@H](O)[C@H]3N)O[C@@H]2CO)[C@H](N)[C@@H](O)[C@@H]1O | -7.71% (inactive)
CCN(CC)CCOc1ccccc1OC | -16% (inactive)
CCOC(=O)c1cc(-c2ccccc2)nc2ccc(C)cc12 | -14% (inactive)
C=CC1=C(C(=O)O)N2C(=O)[C@@H](NC(=O)/C(=N/OCC(=O)O)c3csc(N)n3)[C@H]2SC1 (stereo in doubt) | -5.32% [at 20.6 µM] (inactive)
CC[C@@H](C)[C@@H](N)C1=N[C@H](C(=O)N[C@@H](CC(C)C)C(=O)N[C@@H](CCC(=O)O)C(=O)N[C@@H](C(=O)N[C@@H]2CCCCNC(=O)[C@@H](CC(N)=O)NC(=O)[C@@H](CC(=O)O)NC(=O)[C@@H](Cc3cnc[nH]3)NC(=O)[C@@H](Cc3ccccc3)NC(=O)[C@@H]([C@H](C)CC)NC(=O)[C@@H](CCCN)NC2=O)[C@@H](C)CC)CS1 (X1-LE[d(aIle)][dK][dOrn][dI][dF][dH][dD][dN]; lactam 4-C) | 5.82% [at 20.6 µM] (inactive)
O=C(O)Cc1cc(I)c(Oc2ccc(O)c(I)c2)c(I)c1 | 3.45% [at 20.6 µM] (inactive)
